ADAM17 inh – inhibits human ADAM17 | recombinant ADAM17, EDANS/DABCYL FRET peptide cleavage | AID 720648 | P78536 | 370,000 compounds, 0.83% hits | inhibition, % at 6.95 µM;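 active = inhibition above the mean of compounds lying between control limits plus 3 SD, set per campaign, cut at about 8.5% in these data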
FAS TE block – blocks the thioesterase domain of human fatty acid synthase. P49327. recombinant FAS-TE, OMFH fluorogenic substrate, fluorescence endpoint. inhibition, % at 15 µM. 360,000 compounds, 0.67% hits. AID 602261;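 active = compounds whose normalised, plate-corrected inhibition of enzyme fluorescence in the single-dose primary screen is 50% or more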
Target sequence (P49327 whole entry, looked up, the tested form may be a part): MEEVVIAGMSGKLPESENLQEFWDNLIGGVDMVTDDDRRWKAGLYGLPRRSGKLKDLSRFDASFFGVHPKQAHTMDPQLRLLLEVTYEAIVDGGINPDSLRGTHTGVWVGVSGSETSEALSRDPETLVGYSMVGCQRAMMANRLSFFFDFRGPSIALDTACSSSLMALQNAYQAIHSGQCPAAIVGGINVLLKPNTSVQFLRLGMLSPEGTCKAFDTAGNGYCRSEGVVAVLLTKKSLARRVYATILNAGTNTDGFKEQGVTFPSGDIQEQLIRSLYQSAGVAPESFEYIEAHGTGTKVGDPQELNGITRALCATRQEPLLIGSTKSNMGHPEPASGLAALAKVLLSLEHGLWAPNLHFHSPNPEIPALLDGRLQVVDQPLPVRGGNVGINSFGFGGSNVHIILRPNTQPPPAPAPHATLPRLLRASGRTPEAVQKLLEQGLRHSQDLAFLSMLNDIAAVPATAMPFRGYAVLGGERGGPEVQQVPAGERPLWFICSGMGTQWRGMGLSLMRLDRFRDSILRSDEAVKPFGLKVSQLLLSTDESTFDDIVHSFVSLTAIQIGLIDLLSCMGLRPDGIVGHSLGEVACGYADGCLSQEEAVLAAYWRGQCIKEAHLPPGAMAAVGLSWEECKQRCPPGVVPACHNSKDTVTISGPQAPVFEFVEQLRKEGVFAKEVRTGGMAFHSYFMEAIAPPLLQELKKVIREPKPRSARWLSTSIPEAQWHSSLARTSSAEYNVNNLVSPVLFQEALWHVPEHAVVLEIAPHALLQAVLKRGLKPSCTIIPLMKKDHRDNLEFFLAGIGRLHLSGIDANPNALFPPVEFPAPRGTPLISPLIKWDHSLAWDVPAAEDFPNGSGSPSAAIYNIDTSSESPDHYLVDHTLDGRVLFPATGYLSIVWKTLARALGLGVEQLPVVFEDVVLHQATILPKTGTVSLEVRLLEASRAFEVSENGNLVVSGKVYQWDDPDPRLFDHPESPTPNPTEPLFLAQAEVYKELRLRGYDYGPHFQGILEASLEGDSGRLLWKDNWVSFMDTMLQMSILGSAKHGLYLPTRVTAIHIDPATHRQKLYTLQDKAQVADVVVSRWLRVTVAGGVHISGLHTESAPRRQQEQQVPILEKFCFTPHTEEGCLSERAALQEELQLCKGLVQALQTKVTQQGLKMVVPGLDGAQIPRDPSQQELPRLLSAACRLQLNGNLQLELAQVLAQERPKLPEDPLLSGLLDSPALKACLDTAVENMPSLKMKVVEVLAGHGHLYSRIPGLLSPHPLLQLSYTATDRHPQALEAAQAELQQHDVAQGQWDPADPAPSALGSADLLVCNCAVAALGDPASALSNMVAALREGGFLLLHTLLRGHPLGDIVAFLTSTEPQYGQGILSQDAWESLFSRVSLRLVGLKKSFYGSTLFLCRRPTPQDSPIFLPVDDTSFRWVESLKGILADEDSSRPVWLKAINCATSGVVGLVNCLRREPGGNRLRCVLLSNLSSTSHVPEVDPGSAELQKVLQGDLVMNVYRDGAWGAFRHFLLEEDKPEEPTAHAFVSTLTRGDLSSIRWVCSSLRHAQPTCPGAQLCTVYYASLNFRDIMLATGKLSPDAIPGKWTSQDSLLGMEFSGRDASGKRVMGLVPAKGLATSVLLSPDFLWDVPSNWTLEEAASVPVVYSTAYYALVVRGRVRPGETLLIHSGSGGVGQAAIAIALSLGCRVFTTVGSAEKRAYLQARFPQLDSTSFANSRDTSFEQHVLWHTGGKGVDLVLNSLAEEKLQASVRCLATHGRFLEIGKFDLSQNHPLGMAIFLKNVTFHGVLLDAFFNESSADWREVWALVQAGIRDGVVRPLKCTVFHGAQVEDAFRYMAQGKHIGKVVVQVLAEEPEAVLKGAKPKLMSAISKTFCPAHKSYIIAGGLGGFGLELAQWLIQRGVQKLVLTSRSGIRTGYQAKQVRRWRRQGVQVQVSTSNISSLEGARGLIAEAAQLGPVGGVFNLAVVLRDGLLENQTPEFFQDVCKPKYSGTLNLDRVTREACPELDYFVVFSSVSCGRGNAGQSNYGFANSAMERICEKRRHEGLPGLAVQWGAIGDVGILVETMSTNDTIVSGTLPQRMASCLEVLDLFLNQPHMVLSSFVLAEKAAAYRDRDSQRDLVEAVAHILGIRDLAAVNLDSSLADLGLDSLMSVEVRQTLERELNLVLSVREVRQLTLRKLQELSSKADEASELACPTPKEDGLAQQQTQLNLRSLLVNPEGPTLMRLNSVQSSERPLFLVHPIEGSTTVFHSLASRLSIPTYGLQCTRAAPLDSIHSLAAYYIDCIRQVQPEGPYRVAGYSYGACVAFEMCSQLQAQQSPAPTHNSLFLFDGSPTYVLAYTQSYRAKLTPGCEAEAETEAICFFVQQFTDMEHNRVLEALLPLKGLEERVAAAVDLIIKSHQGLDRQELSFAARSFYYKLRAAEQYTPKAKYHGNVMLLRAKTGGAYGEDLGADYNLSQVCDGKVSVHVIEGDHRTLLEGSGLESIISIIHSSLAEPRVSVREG
NR3A LBD binder – NR3A (human) ligand-binding domain modulation; NR3A LBD differential scanning fluorimetry, Tm shift; 0% = protein alone, 100% = glycine-bound protein; Tm shift relative to glycine control, % at 25 µM; 340,000 compounds, 2.5% hits; AID 1259313;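 active = melting temperature shift of at least 10% of the positive control shift, at one fixed dose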
aDG glyco up – increases alpha dystroglycan glycosylation | activation, % at 10 µM | 360,000 compounds, 0.22% hits | Pro5-aDG cells, alpha-DG glycosylation AlphaScreen (IIH6); 0% Pro5, 100% B10-LARGE cell signal | AID 624168;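 active = activation of at least 8% versus controls, or a plate z-score of at least 8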;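 note: Pro5 are CHO cells carrying HIG-tagged alpha-DG that lacks glycosylation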
ADAM10 inh – ADAM10 inhibition, QFRET primary screen. O14672. AID 720582. 370,000 compounds, 0.62% hits. inhibition, % at 7 µM. recombinant ADAM10, EDANS/DABCYL FRET peptide cleavage, 3 h;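 active = inhibition above a per-campaign cutoff equal to the mean of compounds falling between control-based bounds plus 3 SD, cut at about 20% in these data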
Large screens that a line does not name were inactive. A selection: hits, their analogues and other compounds. The true share with any hit is near 4%.

Cn1cc([N+](=O)[O-])c(C(=O)N/N=C\c2c[nH]c3ccccc23)n1	none
Cc1cccc(-n2ncc3c(Nc4ccc(F)cc4)ncnc32)c1	NR3A LBD binder 24.4
O=C1N=c2ccccc2=C1c1sc(Nc2ccc(O)cc2)nc1O	NR3A LBD binder 13
Cc1noc(C)c1S(=O)(=O)N(C)C[C@H]1Oc2c(NC(=O)Nc3ccccc3)cccc2C(=O)N([C@H](C)CO)C[C@@H]1C	none
Cc1cccc(C(=O)Nc2ccc(C(=O)/C=C/c3ccncc3)cc2)c1	NR3A LBD binder 16
COc1ccc(OC)c(/C=N/NC(=O)c2[nH]ncc2Br)c1	NR3A LBD binder 21
CCCc1ncc(C(O)c2cccc(OC)c2OC)n1C (configuration not stated)	none
O=C(NCc1ccc2c(c1)OCO2)C1CC(=O)N(CCc2ccc(Cl)cc2)C1 (configuration not stated)	NR3A LBD binder 12
COc1ccc(/C=N/NC(=O)c2ccc3nc[nH]c3c2)c(OC)c1	none
CCOC(=O)c1sc(Nc2nc3c(F)cccc3s2)cc1C	NR3A LBD binder 28.9
O=C(CSc1nnc(-c2ccc(O)cc2)o1)Nc1ccccc1	NR3A LBD binder 13.5
O=C(Nc1nc2cc3c(cc2s1)OCCO3)C1=COCCO1	NR3A LBD binder 11.0
Cc1noc(C)c1S(=O)(=O)N(C)C[C@H]1Oc2c(NC(=O)Nc3ccc(C(F)(F)F)cc3)cccc2C(=O)N([C@H](C)CO)C[C@@H]1C	NR3A LBD binder 10.5
NC(=O)c1cccnc1Nc1ccccc1F	none
COc1ccc(C(=O)Nc2cccc([N+](=O)[O-])c2)cc1Br	NR3A LBD binder 21.7
CCCCN1C[C@H](CO)Oc2cccc(F)c2S1(=O)=O	none
COc1cc2cncc(Cc3ccccc3)c2cc1O	none
CCOC(=O)C1=NOC(CNC(=O)c2c(-c3ccccc3Cl)noc2C)C1 (configuration not stated)	NR3A LBD binder 14
O=C(N/N=C/c1c(O)ccc2ccccc12)c1[nH]ncc1Br	NR3A LBD binder 30
O=C(Nc1nc2ccsc2c(=O)s1)c1ccc(F)cc1Cl	none
Cc1c(Cl)c([N+](=O)[O-])nn1CCCC(=O)Nc1cccc(Cl)c1Cl	none
COc1ccccc1Nc1nc(-c2cccc([N+](=O)[O-])c2)cs1	NR3A LBD binder 32.5
CCCc1nnc(NC(=O)CCS(=O)(=O)c2ccccc2)s1	none
Cc1ccc(NC(=O)/C(=C\c2cccc([N+](=O)[O-])c2)NC(=O)c2cccs2)cc1	none
Cc1ccc(NC(=O)c2ccccc2NS(=O)(=O)c2ccc(Cl)s2)cc1	NR3A LBD binder 25.9
Cc1ccccc1C(=O)Nc1ccc(C(=O)N/N=C/c2ccc(F)cc2)cc1	NR3A LBD binder 26
COc1cccc(CNc2cc(C)ccn2)c1O	none
CCOc1cc(/C=C2/C(=O)ON=C2C)ccc1O	none
CCC(=O)Nc1ccc(/C(C)=N\NC(=O)c2ccc(OC)cc2)cc1	NR3A LBD binder 19
Cc1ccc(-n2nc3ccc(NC(=O)c4cccc([N+](=O)[O-])c4C)cc3n2)cc1	NR3A LBD binder 17.1
O=S(=O)(c1ccc(F)cc1F)N1CCN(CCO)CC1	NR3A LBD binder 12.6
CC(=O)N/C(=C\c1cccc([N+](=O)[O-])c1)C(=O)NC1CCCCC1	NR3A LBD binder 11
CC(C)(C)c1nc2scc(-c3ccc(Cl)cc3)c2c(=O)o1	none
C/C(=N\Nc1nc2ccccc2s1)c1ccc(Br)s1	NR3A LBD binder 23
CC(C)(C)OC(=O)N1CCC(NC(=O)c2[nH]cnc2C(=O)Nc2ccc(Cl)cc2)CC1	NR3A LBD binder 27.0
CCOC(=O)/C(C#N)=C\c1ccc(OC)c(OC)c1	none
Cn1nc(C(C)(C)C)c([N+](=O)[O-])c1C(=O)NCCO	none
Cc1ccc(CN(C)C(=O)c2ccc(S(=O)(=O)N(C)c3ccccc3)cc2)o1	NR3A LBD binder 22
COc1cc(NS(=O)(=O)c2ccc(Nc3nc(-c4cccc([N+](=O)[O-])c4)cs3)cc2)nc(OC)n1	NR3A LBD binder 28.9
CC(C)c1ccc(NC(=S)Nc2ccc3cn[nH]c3c2)cc1	none
CCOC(=O)c1cccc(NC(=O)c2ccc3c(c2)OCO3)c1	none
FC(F)(F)c1ccccc1C1=CC(c2ccccc2)n2ncnc2N1 (configuration not stated)	none
O=C(N/C(=C/c1cccc([N+](=O)[O-])c1)C(=O)N1CCCCCC1)c1cccs1	NR3A LBD binder 15
CCOC(=O)c1nnn(-c2nonc2-n2cccc2)c1CN1CCCCC1	NR3A LBD binder 18
C/C(=N\N1CCN(C2c3ccccc3-c3ccccc32)CC1)c1ccncc1	NR3A LBD binder 15
COc1ccc(-c2noc(C3CCCN(C(=O)c4ccccc4C)C3)n2)cc1 (configuration not stated)	none
COc1ccc(C(=O)Nc2cc3c(cc2OC)CCCC3)cc1Br	NR3A LBD binder 11.4
Cc1ccc(C)c(COC(=O)c2cc([N+](=O)[O-])ccc2N2CCOCC2)c1	none
Cc1ccsc1/C=C/C1=Cc2c(sc(NC(=O)CSc3n[nH]c(N)n3)c2C#N)C(C)(C)C1	NR3A LBD binder 10
Oc1ccccc1-c1nc(NCC2CCCO2)c2ccccc2n1 (configuration not stated)	none
O=C(Nc1nc(-c2ccccc2)cs1)c1cccc([N+](=O)[O-])c1	FAS TE block 56.9, NR3A LBD binder 24.4
CNC(=O)CC1C(=O)N(Cc2ccccc2)C(=S)N1NC(=O)c1cccc(F)c1 (configuration not stated)	NR3A LBD binder 14
Cc1cc(=O)[nH]c(SCC(=O)Nc2ncc(S(=O)(=O)c3ccc([N+](=O)[O-])cc3)s2)n1	none
FC(F)(F)c1cccc(NC(=S)NCc2ccccc2)c1	none
Cn1nc(C(C)(C)C)cc1C(=O)NCc1ccc(N2CCCC2=O)cc1	aDG glyco up 4.7
CC1=C(C(=O)OCCOC(C)C)C(c2cc3c(cc2Br)OCO3)CC(=O)N1 (configuration not stated)	none
O=C(NCc1cccs1)C1CCCN(S(=O)(=O)c2cccc3ccccc23)C1 (configuration not stated)	none (no result: FAS TE block, NR3A LBD binder, aDG glyco up)
O=c1oc(-c2cccs2)nc2ccccc12	none
COc1ccc(Cl)cc1Cn1c(C)c(C(=O)NCc2cccc(Cl)c2)sc1=O	ADAM17 inh 10 (no result: NR3A LBD binder)
O=C(O)CCCn1ccc2cc(S(=O)(=O)N3CCCC3)ccc21	none
CC(=O)Nc1cc(Cl)c(N=Cc2ccc(O)cc2O)cc1Cl	none
COc1ccc(C(=O)Nc2ccc3ccccc3c2)c(OC)c1	NR3A LBD binder 18
Cc1ccc(C)c(-c2cc(C(=O)Nc3cccnc3)c3ccccc3n2)c1	NR3A LBD binder 11
COc1ccc(NC(=O)Nc2ccc(OCC(=O)N3CCOCC3)cc2)cc1OC	NR3A LBD binder 11
CN(C)c1ccc(NC(=S)c2ccccn2)cc1	none
CSCC[C@H](NS(=O)(=O)c1ccc(C)cc1)C(=O)N1CCC(C(=O)N[C@@H](C)C(=O)O)CC1	none
Cc1ccc(NC(=O)CC2C(=O)N(Cc3ccccc3)C(=S)N2NC(=O)c2ccccc2)c(C)c1 (configuration not stated)	NR3A LBD binder 11
CCC(C(=O)Nc1cccnc1)c1ccccc1 (configuration not stated)	none
COc1ccc(/C=C/C(=O)Nc2ccc(C(N)=O)cc2)cc1OC	NR3A LBD binder 14.8
O=C(Nc1ccc(NC(=O)c2ccc([N+](=O)[O-])o2)cc1Cl)c1ccco1	NR3A LBD binder 22
CCCCNC(=O)CC1Nc2ccccc2NC1=O (configuration not stated)	NR3A LBD binder 20.1
CCOc1ccc(/C=N/NC(=O)c2[nH]ncc2Br)c(O)c1	NR3A LBD binder 27

From PubChem
